Experimental findings from PubChem BioAssay (NCI) are described below.

Each structure is given as a SMILES string. This is part of a sample that, as a whole, favours compounds with a hit. Of some 83,000 tested, about 20% had one in any assay.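 Negative percent growth values reflect cell death: -40 means 40% of the cells present at the start died, and -100 means all died.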 Values without a mark were called inactive. Activity calls are given as the source filed them. How the source made its calls: active means growth percent below 10; inactive means the rest.

What all share (assay): NCI-60 one-dose screen, 48 h (100 = growth as untreated, 0 = no growth, -100 = all killed)
One assay deals with NCI-H23 lung. The note with it: 10 µM unless noted.
The test system of the next assay is NCI-H226 lung. Particulars: 10 µM unless noted.
The subject of another assay is NCI-H322M lung. The note with it: 10 µM unless noted.
For a further assay, the system named is NCI-H460 lung. The note with it: 10 µM unless noted.
In another assay the test system is HOP-92 NSCLC. The note with it: 10 µM.
In a further assay the test system is NCI-H522 lung. Particulars: 10 µM.
The subject of another assay is A549/ATCC NSCLC. The note with it: 10 µM unless noted.
For a further assay, the system named is 786-0 renal. The note with it: 10 µM unless noted.
The next assay has as its system COLO 205 colon. Particulars: 10 µM unless noted.
A further assay deals with DU-145 prostate. The note with it: 10 µM unless noted.
The next assay relates to K-562 leukemia. Particulars: 10 µM unless noted.
A further assay concerns MALME-3M melanoma. Particulars: 10 µM unless noted.
Another assay has as its system MDA-MB-231 breast. Particulars: 10 µM unless noted.
In a further assay the test system is RXF 393 renal. Particulars: 10 µM unless noted.
The test system of another assay is SF-268 CNS. The note with it: 10 µM unless noted.
Another assay concerns SF-295 CNS. Particulars: 10 µM unless noted.
The next assay deals with SF-539 CNS. Particulars: 10 µM unless noted.
For a further assay, the system named is UACC-257 melanoma. Particulars: 10 µM unless noted.
Another assay deals with M14 melanoma. The note with it: 10 µM unless noted.

For the molecule `Cc1cc2c(-c3nc4ccccc4n3C)c(O)c(O)cc2c(O)c1-c1c(C)cc2c(-c3nc4ccccc4n3C)c(O)c(O)cc2c1O`, the growth is 24.7% with NCI-H23 lung; 68.1% in the assay with NCI-H226 lung; 73% in the assay with NCI-H322M lung; 7.3% (active) in the assay on NCI-H460 lung; 52.1% in the assay on HOP-92 NSCLC; 41.4% in the assay on NCI-H522 lung. Also, the growth with A549/ATCC NSCLC is 26.7%; with 786-0 renal, 76%; with COLO 205 colon it was 4.14% (active); with DU-145 prostate, 43.5%; in the assay with K-562 leukemia, 37.5%; with MALME-3M melanoma, 86.1%. The growth was 57.3% in the assay with MDA-MB-231 breast; 62.7% with RXF 393 renal; 38.5% with SF-268 CNS; 26% with SF-295 CNS; 22.1% with SF-539 CNS; 82.9% with UACC-257 melanoma. The growth in the assay with M14 melanoma is 34.9%.
Take `Nc1ccc(S(=O)(=O)c2ccc(NO)cc2)cc1`: the growth in the assay with NCI-H23 lung was 100%; with NCI-H226 lung, 118%; in the assay with NCI-H322M lung, 116%; in the assay with NCI-H460 lung, 111%; in the assay on HOP-92 NSCLC, 108%; in the assay with NCI-H522 lung, 79.4%. Also, the growth with A549/ATCC NSCLC was 105%; in the assay on 786-0 renal, 99.1%; in the assay with COLO 205 colon it was 111%; in the assay with DU-145 prostate, 89.4%; with K-562 leukemia, 91.8%; in the assay on MALME-3M melanoma, 144%. Besides, the growth with MDA-MB-231 breast is 98.3%; in the assay on RXF 393 renal, 53.7%; in the assay with SF-268 CNS, 109%; in the assay on SF-295 CNS, 106%; with SF-539 CNS it was 76.8%; with UACC-257 melanoma it was 106%. Further, the growth in the assay with M14 melanoma is 117%.
Consider `Oc1ccccc1/C=N/N=C/c1c(O)ccc2ccccc12`, for which the growth in the assay with NCI-H23 lung is 82%; with NCI-H226 lung it was 90.8%; with NCI-H322M lung, 107%; in the assay with NCI-H460 lung, 88%; in the assay on HOP-92 NSCLC, 66.9%; in the assay with NCI-H522 lung it was 84%. Besides, the growth in the assay with A549/ATCC NSCLC was 95.6%; in the assay on 786-0 renal it was 107%; in the assay with COLO 205 colon, 104%; with DU-145 prostate, 96.9%; in the assay on K-562 leukemia, 78.5%; in the assay with MALME-3M melanoma, 91.3%. Also, the growth in the assay on MDA-MB-231 breast is 69.9%; in the assay on RXF 393 renal it was 109%; with SF-268 CNS, 92.5%; in the assay with SF-295 CNS it was 98.1%; in the assay on SF-539 CNS, 96.9%; in the assay on UACC-257 melanoma, 98.2%. In addition, the growth in the assay on M14 melanoma is 80%.
On to `CCOC(=O)CSSCC(=O)OCC`, for which the growth with NCI-H23 lung was 112%; in the assay with NCI-H226 lung, 123%; in the assay on NCI-H322M lung, 106%; in the assay with NCI-H460 lung it was 108%; in the assay with HOP-92 NSCLC, 103%; in the assay with NCI-H522 lung, 99.7%. The growth is 98.7% in the assay on A549/ATCC NSCLC; 106% in the assay with 786-0 renal; 113% with COLO 205 colon; 106% with DU-145 prostate; 101% in the assay on K-562 leukemia; 112% in the assay with MALME-3M melanoma. Besides, the growth in the assay with MDA-MB-231 breast is 107%; with RXF 393 renal, 128%; with SF-268 CNS, 104%; in the assay on SF-295 CNS it was 100%; in the assay with SF-539 CNS, 95.9%; with UACC-257 melanoma, 94.1%. Further, the growth in the assay with M14 melanoma is 119%.
For the molecule `O=C(N/N=C\c1ccc(Cl)cc1)C(=O)N/N=C\c1ccc(Cl)cc1`, the growth in the assay on NCI-H23 lung is 102%; in the assay with NCI-H226 lung, 110%; with NCI-H322M lung, 92.9%; with NCI-H460 lung it was 103%; in the assay with HOP-92 NSCLC, 92.3%; in the assay with NCI-H522 lung, 101%. In addition, the growth in the assay on A549/ATCC NSCLC is 102%; in the assay with 786-0 renal it was 91.2%; in the assay on COLO 205 colon it was 97%; with DU-145 prostate, 123%; in the assay on K-562 leukemia it was 95.2%; in the assay with MALME-3M melanoma, 89.6%. Moreover, the growth with MDA-MB-231 breast was 91.3%; in the assay on RXF 393 renal, 118%; in the assay on SF-268 CNS, 120%; with SF-295 CNS it was 96.8%; with SF-539 CNS, 99.5%; with UACC-257 melanoma, 108%. Also, in the assay with M14 melanoma, the growth is 103%.
With `Cc1nc(NC(=S)Nc2ccc(F)cc2)sc1C(=O)NNC(=S)Nc1ccc(F)cc1`, the growth in the assay on NCI-H23 lung was 38%; in the assay with NCI-H226 lung, 60.7%; in the assay with NCI-H322M lung, 86.8%; in the assay with NCI-H460 lung, 70.2%; in the assay with HOP-92 NSCLC, 19.7%; in the assay with NCI-H522 lung, 33.9%. Also, the growth was 66.2% in the assay on A549/ATCC NSCLC; 18.9% in the assay on 786-0 renal; 85.9% in the assay with COLO 205 colon; 82% with DU-145 prostate; 51.4% with K-562 leukemia; 125% in the assay with MALME-3M melanoma. Further, the growth in the assay with MDA-MB-231 breast is 77.9%; in the assay on RXF 393 renal it was 94%; in the assay with SF-268 CNS it was 92.4%; in the assay on SF-295 CNS, 40.6%; with SF-539 CNS, 93.8%; with UACC-257 melanoma, 82.1%. Also, the growth in the assay on M14 melanoma is 51%.
Take `CCCC(C)c1cc(Cc2cc(Cl)cc(Cl)c2O)c(O)c(Cc2cc(Cl)cc(Cl)c2O)c1` (configuration not stated): the growth in the assay with NCI-H23 lung is -6.96% (active); in the assay on NCI-H226 lung it was -4.21% (active); with NCI-H322M lung, 9.16% (active); in the assay with NCI-H460 lung, 3.71% (active); in the assay with HOP-92 NSCLC it was -19.2% (active); in the assay on NCI-H522 lung it was 4.06% (active). For the same molecule, the growth in the assay on A549/ATCC NSCLC was 15%; in the assay on 786-0 renal it was 6.89% (active); in the assay on COLO 205 colon it was 23.9%; in the assay with DU-145 prostate it was 26.8%; in the assay on K-562 leukemia, 7.77% (active); in the assay with MALME-3M melanoma, -22.2% (active). In addition, the growth with MDA-MB-231 breast was -13.4% (active); in the assay on RXF 393 renal it was -10% (active); in the assay with SF-268 CNS, 16.3%; in the assay on SF-295 CNS, -38.6% (active); in the assay with SF-539 CNS it was -3.24% (active); in the assay with UACC-257 melanoma, -3.64% (active). Further, the growth with M14 melanoma was 7.97% (active).
For `Cc1nc2c(nnn2-c2ccccc2)c2nc(-c3ccc(Cl)cc3)oc(=O)c12`, the growth in the assay with NCI-H23 lung was 116%; with NCI-H226 lung, 92.8%; in the assay on NCI-H322M lung it was 103%; in the assay with NCI-H460 lung, 115%; in the assay on HOP-92 NSCLC, 117%; in the assay on NCI-H522 lung it was 99.7%. The growth was 111% in the assay on A549/ATCC NSCLC; 105% in the assay on 786-0 renal; 120% with COLO 205 colon; 119% with DU-145 prostate; 112% with K-562 leukemia; 101% in the assay on MALME-3M melanoma. Also, the growth with MDA-MB-231 breast was 119%; with RXF 393 renal, 104%; in the assay on SF-268 CNS, 103%; in the assay with SF-295 CNS it was 102%; in the assay on SF-539 CNS it was 96.8%; in the assay on UACC-257 melanoma it was 117%. In addition, the growth in the assay with M14 melanoma is 108%.
